In one assay the test system is Staphylococcus aureus. Kind of assay: Antibacterial activity against Staphylococcus aureus MRSA ATCC 43300 (CO-ADD:GP_020); MIC in CAMBH media using NBS plates, by Resazurin F(560/590). The assay is classed as functional. Conditions: Concentration 20 uM, ASSAY_TEST Inhibition of Bacterial Growth, detection method Resazurin, Fluorescence (ex560/em590), MEDIA CAMHB, plate type 384well, CORNING #3640, time 18 hr. In general terms: Alamar Blue is a resazurin reagent that responds to reducing activity.

The next assay concerns Acinetobacter baumannii. Put plainly: Antibacterial activity against Acinetobacter baumannii ATCC 19606 (CO-ADD:GN_034); MIC in CAMBH media using NBS plates, by Resazurin F(560/590). The assay is classed as functional. The note with it: Concentration 20 uM, ASSAY_TEST Inhibition of Bacterial Growth, detection method Resazurin, Fluorescence (ex560/em590), MEDIA CAMHB, plate type 384well, CORNING #3640, time 18 hr.

The subject of the next assay is Escherichia coli. Put plainly: Antibacterial activity against Escherichia coli ATCC 25922 (CO-ADD:GN_001); MIC in CAMBH media using NBS plates, by Resazurin F(560/590). The assay is classed as functional. Conditions: Concentration 20 uM, ASSAY_TEST Inhibition of Bacterial Growth, detection method Resazurin, Fluorescence (ex560/em590), MEDIA CAMHB, plate type 384well, CORNING #3640, time 18 hr.

The next assay deals with Klebsiella pneumoniae. The note with it: Concentration 20 uM; ASSAY_TEST Inhibition of Bacterial Growth; detection method Absorption (OD600); MEDIA CAMHB; plate type 384well; NBS; CORNING #3640; time 18 hr.
In a further assay the test system is Candida albicans. Conditions: 20 µM.
The next assay relates to Cryptococcus neoformans. Conditions: Concentration 20 uM; ASSAY_TEST Inhibition of Fungal Growth; detection method Resazurin; Absorption (OD600-OD570); plate type 384well; NBS; CORNING #3640.

Structures are written as SMILES. For part of these data: Measured potencies and affinities stand elsewhere.

Experimental findings from ChEMBL document CHEMBL4296182, “CO-ADD screening of NIH NCI Diversity Set V” are described below.

A word on the Inhibition: it is the change of the read-out against control, counted positive when it falls. Take `c1cncc(-c2nc3ccccc3s2)c1`: the Inhibition was -7.01% with Staphylococcus aureus; 4.56% in the assay with Acinetobacter baumannii; -11.97% in the assay on Escherichia coli; 2.37% in the assay on Klebsiella pneumoniae; 4.69% in the assay with Candida albicans; 25.76% in the assay on Cryptococcus neoformans.

`CC1CC=C(O)C12OCC(C)(C)CO2` (stereo not given): the Inhibition in the assay on Staphylococcus aureus is 3.19%; in the assay on Acinetobacter baumannii it was -6.5%; in the assay with Escherichia coli it was 5.59%; in the assay on Klebsiella pneumoniae, 14.38%; with Candida albicans, 0.02%; in the assay on Cryptococcus neoformans, -5.4%.

For the molecule `C#CCSc1nc(-c2ccco2)n[nH]1`, the Inhibition was 6.25% in the assay on Staphylococcus aureus; 16.42% in the assay on Acinetobacter baumannii; -3.2% in the assay on Escherichia coli; 9.41% in the assay with Klebsiella pneumoniae; 3.4% in the assay on Candida albicans; -6.15% with Cryptococcus neoformans.

As for `O=C(Nc1nc2ccccc2s1)Nc1ccc([N+](=O)[O-])cc1Cl`, the Inhibition in the assay with Staphylococcus aureus was 3.4%; in the assay on Acinetobacter baumannii it was 12.6%; in the assay with Escherichia coli, -5.05%; in the assay with Klebsiella pneumoniae it was 8.17%; in the assay on Candida albicans it was 4.63%; in the assay with Cryptococcus neoformans, -2.66%.

As to `COc1ccc2nc3cc(Cl)ccc3c(C#N)c2c1`, the Inhibition is 10.22% in the assay on Staphylococcus aureus; 12.04% in the assay on Acinetobacter baumannii; 6.91% in the assay on Escherichia coli; 7.74% in the assay on Klebsiella pneumoniae; 4.11% in the assay on Candida albicans; -4.51% in the assay on Cryptococcus neoformans.

`Nc1ccc(N/C(S)=N/c2ccccc2)cc1`: the Inhibition was 15.05% in the assay with Staphylococcus aureus; 4.29% with Acinetobacter baumannii; 7.29% in the assay on Escherichia coli; 5.43% in the assay on Klebsiella pneumoniae; 1.8% with Candida albicans; -4.63% in the assay on Cryptococcus neoformans.

As to `CC(=O)OCCn1c([N+](=O)[O-])cnc1/C=[N+](\[O-])C1CCCCC1`, the Inhibition in the assay with Staphylococcus aureus was 22.69%; with Acinetobacter baumannii, 11.41%; in the assay with Escherichia coli it was 8.05%; in the assay with Klebsiella pneumoniae it was 25.14%; in the assay with Candida albicans, 4.46%; with Cryptococcus neoformans, -10.83%.

As for `C=C(C)C(=O)Nc1ccc(NC(C)C)cc1`, the Inhibition in the assay on Staphylococcus aureus is 12%; in the assay with Acinetobacter baumannii, 5.36%; with Escherichia coli it was 6.32%; in the assay with Klebsiella pneumoniae it was 8.48%; in the assay on Candida albicans it was 4.24%; with Cryptococcus neoformans, -6.96%.

In the case of `Oc1nc2ccccc2n1C1=CCNCC1`, the Inhibition in the assay on Staphylococcus aureus is -11.2%; with Acinetobacter baumannii it was -15.97%; with Escherichia coli, 0.33%; in the assay on Klebsiella pneumoniae, 8.73%; with Candida albicans it was 2.14%; in the assay on Cryptococcus neoformans, -5.4%.

On to `Cc1ccc(/C=C2\CCOC2=O)cc1`, for which the Inhibition in the assay with Staphylococcus aureus is 9.11%; with Acinetobacter baumannii, -13.71%; in the assay on Escherichia coli, 3.05%; with Klebsiella pneumoniae it was 29.06%; in the assay with Candida albicans, 11.6%; in the assay on Cryptococcus neoformans it was 1.19%.

For the molecule `C=CCNC(=S)N1CCN(c2ccccc2Cl)CC1`, the Inhibition with Staphylococcus aureus is 6.69%; in the assay with Acinetobacter baumannii, 9.34%; with Escherichia coli, -14.86%; with Klebsiella pneumoniae, 17.35%; in the assay on Candida albicans, 32.7%; in the assay with Cryptococcus neoformans it was -0.57%.

Take `CC(=O)NC1(C(=O)O)CCCC1`: the Inhibition with Staphylococcus aureus is 8.27%; in the assay on Acinetobacter baumannii, -6.77%; in the assay with Escherichia coli, 8.7%; with Klebsiella pneumoniae, 15.18%; in the assay on Candida albicans, 4.3%; with Cryptococcus neoformans it was 0.8%.

With `Nc1ncnc2c1ncn2C1OC(CO)C(O)C1N` (stereo not given), the Inhibition in the assay with Staphylococcus aureus is -5.5%; in the assay with Acinetobacter baumannii it was -14.65%; in the assay on Escherichia coli, 5.58%; in the assay on Klebsiella pneumoniae, 3.14%; in the assay on Candida albicans, -0.11%; in the assay with Cryptococcus neoformans it was -5.11%.

On to `CC1CO/C(=C2\C(=O)OCC2C)C1` (stereo not given), for which the Inhibition was 4.79% in the assay on Staphylococcus aureus; -14.17% in the assay on Acinetobacter baumannii; 10.92% in the assay on Escherichia coli; 2.95% in the assay with Klebsiella pneumoniae; 41.2% with Candida albicans; -12.83% in the assay with Cryptococcus neoformans.

Take `CN(CCC#N)c1ccc(/C=C(\C#N)c2cccc(C(F)(F)F)c2)cc1`: the Inhibition was -1.81% in the assay on Staphylococcus aureus; 5.38% in the assay with Acinetobacter baumannii; -0.01% with Escherichia coli; 0.85% in the assay with Klebsiella pneumoniae; 3.04% in the assay on Candida albicans; -3.8% in the assay on Cryptococcus neoformans.

As to `CCC(C)NC(=O)CC(C)C` (stereo not given), the Inhibition with Staphylococcus aureus is 6.08%; in the assay on Acinetobacter baumannii it was -12.68%; in the assay with Escherichia coli it was 19.94%; in the assay on Klebsiella pneumoniae, 15.35%; in the assay with Candida albicans, -0.68%; in the assay with Cryptococcus neoformans, -12.52%.

In the case of `NC(=O)CCC(C(=O)O)N1C(=O)c2ccc(O)cc2C1=O` (stereo not given), the Inhibition in the assay on Staphylococcus aureus is 8.42%; in the assay on Acinetobacter baumannii it was 13.26%; in the assay with Escherichia coli it was -2.7%; in the assay with Klebsiella pneumoniae, 12.88%; with Candida albicans, 4.99%; with Cryptococcus neoformans, -2.28%.

Consider `CCOc1ccc(NC(=O)C2CCCN(C)C2)cc1` (stereo not given), for which the Inhibition is 8.6% with Staphylococcus aureus; 6.87% with Acinetobacter baumannii; -2.25% in the assay with Escherichia coli; 20.11% in the assay with Klebsiella pneumoniae; 9.11% in the assay on Candida albicans; -4.92% in the assay on Cryptococcus neoformans.

For the molecule `Oc1ccc(/N=N/c2ccccc2)c(O)c1/N=N/c1ccccc1`, the Inhibition is -22.17% with Staphylococcus aureus; 3.79% in the assay on Acinetobacter baumannii; -20.22% with Escherichia coli; -6.85% with Klebsiella pneumoniae; 8.07% in the assay on Candida albicans; 33.55% in the assay with Cryptococcus neoformans.

Take `C#CCSc1nnnn1-c1ccc(Br)c(C)c1`: the Inhibition in the assay on Staphylococcus aureus is 21.42%; in the assay with Acinetobacter baumannii, 5.77%; in the assay with Escherichia coli it was 6.7%; in the assay with Klebsiella pneumoniae, 10.23%; in the assay with Candida albicans, 1.42%; with Cryptococcus neoformans it was -16.38%.

In the case of `Nc1nc2cc([N+](=O)[O-])ccc2[nH]1`, the Inhibition with Staphylococcus aureus was 15.13%; with Acinetobacter baumannii, -11.46%; in the assay on Escherichia coli, 3.91%; with Klebsiella pneumoniae, 4.78%; in the assay on Candida albicans, 0.21%; in the assay with Cryptococcus neoformans, -13.6%.

Turning to `CC(=O)c1c(O)c(C)c(O)c2c1OC1=CC(=O)/C(=C(/C)N)C(=O)C12C` (stereo not given), the Inhibition was -3.02% in the assay with Staphylococcus aureus; 6.34% in the assay with Acinetobacter baumannii; 8.14% in the assay on Escherichia coli; 14.26% in the assay with Klebsiella pneumoniae; 6.96% in the assay with Candida albicans; -10.35% in the assay on Cryptococcus neoformans.

On to `Cc1nc(N)nc(Cl)c1CCC1OCCO1`, for which the Inhibition is 7.04% with Staphylococcus aureus; -8.91% in the assay on Acinetobacter baumannii; 8.75% with Escherichia coli; 6.29% with Klebsiella pneumoniae; 2.66% in the assay on Candida albicans; -6.74% with Cryptococcus neoformans.

For `Cc1cc2c(cc1C)N(C(=O)CCl)CC(=O)N2`, the Inhibition in the assay with Staphylococcus aureus is -15.91%; in the assay on Acinetobacter baumannii, -11.28%; in the assay with Escherichia coli, 5.03%; in the assay with Klebsiella pneumoniae it was 7.32%; in the assay on Candida albicans, 2.46%; in the assay on Cryptococcus neoformans it was -7.55%.

`Cc1ccc(S(=O)(=O)NC(=O)Nc2nccs2)cc1`: the Inhibition with Staphylococcus aureus is 16.17%; in the assay with Acinetobacter baumannii it was -9.13%; in the assay on Escherichia coli it was 9.78%; in the assay with Klebsiella pneumoniae it was 14.17%; in the assay on Candida albicans it was 1.46%; in the assay on Cryptococcus neoformans it was -5.56%.
